Reference: PubChem BioAssay AID1159580 (chemical genetic matrix, 2015)
In all, about 5,500 compounds went through this assay and about 2,000 (36%) were called active. About 18% were inconclusive and are not listed. Cut-off read from the data, not from the text of the source: active = normalized growth mostly below about 0.91 (no sharp cut-off); inconclusive = no clear call, values can overlap the other calls; inactive = mostly above about 0.92. This is one part of the list.

Assay: chemical genetic growth profiling, strain panel (AID 1159580);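 note: tested at 20 µM; growth read once vehicle control cultures reached saturation at 30 °C; 1 = growth at the plate median or of vehicle wells; lower values mean less growth of the strain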
Settings: S. cerevisiae deletion strains, growth OD

Measured: normalized growth

CCC1OC(=O)[C@H](C)C(=O)[C@H](C)[C@@H](OC2O[C@H](C)C[C@H](N(C)C)[C@H]2O)[C@](C)(OC)C2(CCCn3cnc(-c4cccnc4)c3)C[C@@H](C)C(=O)[C@H](C)[C@H]3N(C2)C(=O)O[C@]13C (stereo partly drawn)
inactive: locus YAL013W, strain DEP1, active compounds read low 1 | locus YAL021C, strain ccr4, active compounds read low 0.973 | locus YAL026C, strain drs2, active compounds read low 0.976 | locus YAL030W, strain snc1, active compounds read low 0.981 | locus YBL061C, strain skt5, active compounds read low 0.98 | locus YBR009C, strain hhf1, active compounds read low 0.962 | locus YBR021W, strain FUR4, active compounds read low 1 | locus YBR023C, strain chs3, active compounds read low 0.998 | locus YBR171W, strain sec66, active compounds read low 0.984 | locus YBR229C, strain ROT2, active compounds read low 1 | locus YBR231C, strain swc5, active compounds read low 0.984 | locus YBR279W, strain paf1, active compounds read low 0.996 | locus YCL011C, strain gbp2, active compounds read low 0.981 | locus YCL016C, strain dcc1, active compounds read low 0.975 | locus YCL029C, strain bik1, active compounds read low 1 | locus YCL069W, strain vba3, active compounds read low 0.979 | locus YCR088W, strain abp1, active compounds read low 0.979 | locus YDL005C, strain med2, active compounds read low 0.989 | locus YDL035C, strain GPR1, active compounds read low 1.01 | locus YDL040C, strain nat1, active compounds read low 0.982 | locus YDL074C, strain BRE1, active compounds read low 1.02 | locus YDL101C, strain DUN1, active compounds read low 1.01 | locus YDL134C, strain PPH21, active compounds read low 1.01 | locus YDL185W, strain tfp1, active compounds read low 1.01 | locus YDL192W, strain arf1, active compounds read low 1.01 | locus YDR001C, strain nth1, active compounds read low 0.983 | locus YDR069C, strain doa4, active compounds read low 0.996 | locus YDR101C, strain arx1, active compounds read low 0.985 | locus YDR137W, strain rgp1, active compounds read low 0.937 | locus YDR150W, strain NUM1, active compounds read low 1.01 | locus YDR159W, strain sac3, active compounds read low 0.96 | locus YDR162C, strain NBP2, active compounds read low 1.02 | locus YDR195W, strain ref2 0.968 | locus YDR297W, strain sur2, active compounds read low 0.982 | locus YDR318W, strain mcm21, active compounds read low 1 | locus YDR334W, strain swr1, active compounds read low 0.977 | locus YDR335W, strain msn5, active compounds read low 0.976 | locus YDR388W, active compounds read low 1.01 | locus YDR392W, strain spt3, active compounds read low 0.936 | locus YDR502C, strain sam2, active compounds read low 0.991 | locus YEL003W, strain gim4, active compounds read low 0.958 | locus YEL037C, strain rad23, active compounds read low 0.975 | locus YEL061C, strain CIN8 (second series), active compounds read low 0.983 | locus YEL061C, strain CIN8, active compounds read low 1 | locus YER015W, strain faa2, active compounds read low 0.987 | locus YER016W, strain bim1, active compounds read low 0.992 | locus YER110C, active compounds read low 0.993 | locus YER111C, strain swi4, active compounds read low 0.964 | locus YER155C, strain BEM2 (second series), active compounds read low 1.02 | locus YER155C, strain BEM2, active compounds read low 1.01 | locus YER167W, strain BCK2, active compounds read low 1.01 | locus YFR010W, strain ubp6, active compounds read low 0.995 | locus YGL078C, strain dbp3, active compounds read low 1.01 | locus YGL086W, strain mad1, active compounds read low 0.995 | locus YGL167C, strain pmr1, active compounds read low 0.986 | locus YGL173C, strain kem1, active compounds read low 0.975 | locus YGL227W, strain vid30, active compounds read low 0.978 | locus YGL240W, strain doc1, active compounds read low 0.994 | locus YGL248W, strain PDE1, active compounds read low 1 | locus YGL253W, strain hxk2, active compounds read low 0.965 | locus YGR078C, strain PAC10, active compounds read low 1.03 | locus YGR135W, strain pre9, active compounds read low 0.993 | locus YGR229C, strain SMI1, active compounds read low 1.01 | locus YGR252W, strain gcn5, active compounds read low 0.965 | locus YHR013C, strain ard1, active compounds read low 0.96 | locus YHR027C, strain rpn1, active compounds read low 0.99 | locus YHR030C, strain SLT2, active compounds read low 0.999 | locus YHR079C, strain IRE1 (second series), active compounds read low 0.991 | locus YHR094C, strain hxt1, active compounds read low 1 | locus YHR129C, strain ARP1, active compounds read low 1 | locus YHR142W, strain chs7, active compounds read low 0.973 | locus YHR200W, strain rpn10, active compounds read low 1 | locus YIL066C, strain RNR3, active compounds read low 1.01 | locus YIL073C, strain SPO22, active compounds read low 0.991 | locus YIL125W, strain kgd1, active compounds read low 1 | locus YIR030C, strain dcg1, active compounds read low 0.999 | locus YJL092W, strain hpr5, active compounds read low 0.979 | locus YJL095W, strain BCK1 (second series), active compounds read low 0.995 | locus YJL095W, strain BCK1, active compounds read low 1 | locus YJL115W, strain asf1, active compounds read low 0.973 | locus YJL129C, strain trk1, active compounds read low 1.01 | locus YJL134W, strain LCB3, active compounds read low 1.01 | locus YJL154C, strain vps35, active compounds read low 0.977 | locus YJL164C, strain tpk1, active compounds read low 0.977 | locus YJL166W, strain qcr8, active compounds read low 0.998 | locus YJL168C, strain set2, active compounds read low 0.999 | locus YJL187C, strain SWE1 (second series), active compounds read low 0.999 | locus YJL187C, strain SWE1, active compounds read low 0.984
